Shown are actives, neighbours in structure and some others; about 12% of the full set was active somewhere.
G9a inh = qHTS Assay for Inhibitors of Histone Lysine Methyltransferase G9a; Histone-lysine N-methyltransferase EHMT2 (Homo sapiens), Q96KQ7; G9a H3K9 monomethylation, AlphaScreen, 2 h; Potency, µM (doses to about 102 µM), for the others: at the top dose activity, negative = inhibition, usual class: inhibitors; hit rate 8.8% among 350,000; AID 504332, 2011; further: on the % scale 0 is the no-effect control and ±100 the full control effect; nearly all actives have a fitted effect of over 75% in size
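Quantitative HTS format: methyltransferase activity on a biotin-tagged H3K9 peptide is measured by AlphaScreen, using a rabbit anti-monomethyl-H3K9 antibody with streptavidin donor and anti-IgG acceptor beads. Final levels are 20 nM enzyme, 500 nM peptide, 20 uM SAM; 2 h RT.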
Sfp inh = qHTS Assay for Inhibitors of Bacillus subtilis Sfp phosphopantetheinyl transferase (PPTase) | AID 1490, 2009 | hit rate 3.5% among 310,000 | Potency, µM, for inactives: largest response in the series, negative = inhibition, usual class: inhibitors | Biochemical Sfp PPTase activity, qHTS;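 further: the enzyme is Sfp with the accession as filed and its product quenches rhodamine fluorescence; 0% = enzyme reaction without inhibitor and -100% = no enzyme wells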
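After 15 min at room temperature with compound, 15 nM Sfp received 5 uM rhodamine-CoA plus 12.5 uM BHQ-2-ybbR (50 mM Hepes pH 7.6, 10 mM MgCl2). Rate came from the fluorescence difference over 30 min, ex 525/em 598 nm.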
JMJD2A Tudor = qHTS Assay for Inhibitors of JMJD2A-Tudor Domain | AlphaScreen JMJD2A-Tudor / H3K4me3 peptide binding | Potency, µM (doses to about 114 µM), without a hit: top-dose activity change, negative = inhibition, actives largely listed as inhibitors | hit rate 4.4% among 390,000 | Lysine-specific demethylase 4A (Homo sapiens), O75164; further: on the % scale 0 is the no-effect control and ±100 the full control effect; nearly all actives have a fitted effect of over 50% in size
BAZ2B block = qHTS Assay for Inhibitors of BAZ2B. Bromodomain adjacent to zinc finger domain protein 2B (Homo sapiens), Q9UIF8. AlphaScreen BAZ2B-H3K14Ac peptide displacement. Potency, µM (titrated, usually from 114 µM), without a hit: at the top dose activity change, negative = inhibition, hits mostly inhibitors. hit rate 4.4% among 360,000. AID 504333, 2011; further: on the % scale 0 is the no-effect control and ±100 the full control effect; nearly all actives have a fitted effect of over 60% in size
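AlphaScreen luminescence quantifies BAZ2B engagement of H3K14Ac peptide; the protein and biotinylated peptide are both at 50 nM final, buffer PBS pH 7.4 with 0.01% Tween-20, all steps at room temperature.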
L3MBTL1 block = qHTS Assay for the Inhibitors of L3MBTL1; Lethal(3)malignant brain tumor-like protein 1 (Homo sapiens), Q9Y468; AlphaScreen L3MBTL1–H3K9me1 peptide binding; Potency, µM (series often up to 57.1 µM), without a hit: at the top dose activity, negative = inhibition, most hits filed as inhibitors; hit rate 0.66% among 230,000; AID 485360, 2010; further: on the % scale 0 is the no-effect control and ±100 the full control effect; nearly all actives have a fitted effect of over 60% in size
Target sequence (Q9Y468 whole entry, looked up): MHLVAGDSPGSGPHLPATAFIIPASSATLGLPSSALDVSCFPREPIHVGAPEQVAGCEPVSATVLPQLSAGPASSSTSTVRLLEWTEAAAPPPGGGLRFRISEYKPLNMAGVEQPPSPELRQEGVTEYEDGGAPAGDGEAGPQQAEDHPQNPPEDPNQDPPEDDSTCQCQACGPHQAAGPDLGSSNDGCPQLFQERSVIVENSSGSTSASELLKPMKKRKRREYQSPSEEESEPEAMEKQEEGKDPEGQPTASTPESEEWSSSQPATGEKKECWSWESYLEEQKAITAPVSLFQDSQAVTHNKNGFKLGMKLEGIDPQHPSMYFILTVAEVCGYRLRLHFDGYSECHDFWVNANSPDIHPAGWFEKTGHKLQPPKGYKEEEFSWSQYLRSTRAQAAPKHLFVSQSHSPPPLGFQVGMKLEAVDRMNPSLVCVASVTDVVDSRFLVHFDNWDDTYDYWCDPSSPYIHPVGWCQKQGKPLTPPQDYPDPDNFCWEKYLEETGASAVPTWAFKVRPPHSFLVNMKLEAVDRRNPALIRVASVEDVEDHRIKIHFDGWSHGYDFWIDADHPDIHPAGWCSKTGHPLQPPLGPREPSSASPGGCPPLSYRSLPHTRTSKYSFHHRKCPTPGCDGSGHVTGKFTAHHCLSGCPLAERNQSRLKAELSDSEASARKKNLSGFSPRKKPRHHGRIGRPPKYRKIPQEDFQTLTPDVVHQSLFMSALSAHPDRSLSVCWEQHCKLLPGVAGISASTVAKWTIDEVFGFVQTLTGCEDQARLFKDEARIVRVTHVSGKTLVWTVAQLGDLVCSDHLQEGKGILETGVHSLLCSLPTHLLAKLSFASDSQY
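AlphaScreen proximity signal between nickel-chelate acceptor and streptavidin donor beads (final 10 ug/mL) reports binding of 50 nM L3MBTL1 to 75 nM biotin-H3 K9me1 peptide; complex incubated with compounds 30 min at room temperature; cefsulodin titration as control.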
HP1b chromo inh = HTS for Inhibitors of HP1-beta Chromodomain Interactions with Methylated Histone Tails | AlphaScreen HP1-beta / biotin-H3K9me3 peptide binding | Potency, µM (series often up to 114 µM), inactives show at the top dose activity change, negative = inhibition, most hits filed as inhibitors | hit rate 0.56% among 390,000 | AID 540317, 2011; further: nearly all actives have a fitted effect of over 70% in size
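Compound inhibition of the preformed complex between 50 nM HP1-beta and 50 nM biotinylated H3K9me3 peptide was read by AlphaScreen. Buffer was PBS pH 7.4 with 0.01% Tween-20. Incubations ran 30 min at room temperature, with 10 ug/mL donor/acceptor beads.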
An asterisk follows results filed as active; ! = a repeat was not active; [ ] = dose if it differs, or a comment. The call rests on the fitted dose curve; in most records, active means well fitted curve in the direction sought with a large enough effect; inconclusive means small, poorly fitted or top-dose-only effect, or another doubt; inactive means no such curve, though single readings can be large; an effect the other way counts as inactive or inconclusive. Potency means the concentration at half of the fitted maximal effect.

Oc1ccc(C2CNCCc3c2cc(O)c(O)c3Cl)cc1 (centres undefined) was read as G9a inh 5.3µM*!, Sfp inh 40µM*, JMJD2A Tudor 35µM*!, BAZ2B block 10%, L3MBTL1 block -5% and HP1b chromo inh 16%.
`CCCCc1nc2c(c3c1C[C@H](C)OC3)CN(S(=O)(=O)c1ccc(Cl)c3nonc13)CC2` gave Sfp inh -16%.
For Fc1ccc(CCNc2ncnc3nc[nH]c23)cc1 the results were JMJD2A Tudor -10% and HP1b chromo inh 27%.
Screening Cn1c(C(O)c2ccc3c(c2)OCO3)nc2ccccc21 (centres undefined) returned G9a inh -4%[12.7 µM], Sfp inh 3%, JMJD2A Tudor 8%, BAZ2B block 12%, L3MBTL1 block -2%[11.4 µM] and HP1b chromo inh 25%.
`O=C(CCn1cccn1)Nc1ccc(Br)cc1F` gave G9a inh 9%[59 µM], JMJD2A Tudor -12%, BAZ2B block -7% and HP1b chromo inh -9%.
For COc1ccc2oc(-c3ccc(C)c(NC(=O)c4ccc5c(c4)OCCO5)c3)nc2c1 the results were G9a inh -7%[59 µM], JMJD2A Tudor -6%, BAZ2B block -14% and HP1b chromo inh 14%.
For NC(=O)/C=C/C(=O)Nc1ccc(Cl)cc1 the results were G9a inh 11µM*, Sfp inh -10%, JMJD2A Tudor -35%, BAZ2B block -19%, L3MBTL1 block 5% and HP1b chromo inh -26%.
`COC(=O)CCC(=O)OC1(C)C(=O)C2=CN(C(CO)CO)C(c3ccc(OC)cc3)=CC2=C(Br)C1=O` (centres undefined) gave G9a inh 2%[12.7 µM], Sfp inh 1% and BAZ2B block inconclusive.
O=c1c(-c2ccc(F)cc2)nc2cnc(N3CCNCC3)nc2n1-c1ccccc1 was read as G9a inh -18%[0.501 µM] and Sfp inh -8%.
`C[C@H]1c2cccc(O)c2C(O)=C2C(=O)[C@]3(O)C(O)=C(C(N)=O)C(=O)C(N(C)C)[C@@H]3[C@@H](O)C21` (some centres undefined) gave G9a inh 3.2µM*.
For CCCCc1c(C)c(C#N)c2nc3ccccc3n2c1Nc1c(C)n(C)n(-c2ccccc2)c1=O the results were G9a inh 17%, Sfp inh -6%, JMJD2A Tudor 10%, BAZ2B block -34%, L3MBTL1 block 10% and HP1b chromo inh 72%.
C/C=C/c1ccc(OCCn2cncn2)c(OC)c1 was read as G9a inh 14µM*, Sfp inh inconclusive, JMJD2A Tudor 40µM*, BAZ2B block 50µM*, L3MBTL1 block -4% and HP1b chromo inh inconclusive.
CCCCNC(=O)CN1CCN(c2ncc(NC(=O)c3ccc(Cl)cc3)cc2C(=O)O)CC1 was read as G9a inh inconclusive, JMJD2A Tudor 79µM*, BAZ2B block 50µM* and HP1b chromo inh -31%.
CSc1nc2c(sc3ccccc32)c(=O)n1Cc1ccc(C)cc1 was read as G9a inh -4%[59 µM], JMJD2A Tudor -10%, BAZ2B block 4% and HP1b chromo inh 57%.
For O=C(O)c1ccc(N/N=C/c2ccc3nccnc3c2)cc1 the results were G9a inh 50µM*, Sfp inh -2%, JMJD2A Tudor -16%, BAZ2B block -22%, L3MBTL1 block -8% and HP1b chromo inh 14%.
Screening S=C(NCc1ccccc1)C(=S)NCc1ccccc1 returned JMJD2A Tudor 35µM* and HP1b chromo inh inconclusive.
`O=C(O)c1cnc2ccccc2n1` gave G9a inh 13%[59 µM], Sfp inh -18%, JMJD2A Tudor 20µM*, BAZ2B block inconclusive, L3MBTL1 block 8% and HP1b chromo inh inconclusive.
CCN(CC)CCNS(=O)(=O)c1ccc(Cl)cc1 was read as G9a inh inconclusive, Sfp inh 12%, JMJD2A Tudor -8%[57.1 µM], BAZ2B block 3%, L3MBTL1 block 0% and HP1b chromo inh 29%.
For O=C(O)CNC(=O)c1ccc(OC(F)F)cc1 the results were G9a inh -15%[59 µM], Sfp inh 27%, JMJD2A Tudor -8%, BAZ2B block -6%, L3MBTL1 block 1% and HP1b chromo inh 43%.
Screening COc1cc(Cl)c(C)cc1NC(=O)CSc1nc2c(c(=O)[nH]1)CCC2 returned G9a inh inconclusive, JMJD2A Tudor -14%, BAZ2B block -12% and HP1b chromo inh 27%.
Screening Cn1nnnc1N=N/C(=N/Nc1ccccc1)c1ccccc1 returned Sfp inh 2%, JMJD2A Tudor 1.6µM*, BAZ2B block 1.3µM*, L3MBTL1 block 2.8µM* and HP1b chromo inh 28µM*.
O=C(c1cnccn1)N1CCC2(CC1)CN(c1ccccn1)C2 was read as G9a inh 1%[12.7 µM] and Sfp inh 15%.
`Cc1ccc(S(=O)(=O)N2CCC(C(=O)NC3CCCC3)CC2)cc1Cl` gave G9a inh -7%[59 µM], Sfp inh 24%, JMJD2A Tudor 100µM*, BAZ2B block 1% and HP1b chromo inh 18%.
Screening Cc1cc(C)n2ncc(C(=O)NC(C)C)c2n1 returned JMJD2A Tudor -16%.
`CN(C)S(=O)(=O)c1cccc(NC(=O)CSc2nc3ccccc3n2-c2ccccc2)c1` gave G9a inh 79µM*, Sfp inh -14%, JMJD2A Tudor -25%, BAZ2B block -7%, L3MBTL1 block -8% and HP1b chromo inh -1%.
Cc1cccc(C)c1NC(=O)Cn1c(=O)n(Cc2ccc3c(c2)OCO3)c(=O)c2oc3ccccc3c21 was read as G9a inh -5%[59 µM], JMJD2A Tudor -1%, BAZ2B block -1% and HP1b chromo inh 48%.
